Assay outcomes from PubChem.
Only some compounds are listed: those with a hit (about 2.9% of all), similar ones and a draw of the others.
EP2 antag – blocks the human prostaglandin E2 receptor EP2; P43116; C6 glioma cells expressing human EP2, cAMP TR-FRET; cells stimulated with saturating PGE2; inhibition, % at 25 µM; 260,000 tested, 0.52% active;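 active means percent inhibition above 40 after rounding to a whole number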;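 further: rat C6 glioma host cells with rolipram phosphodiesterase inhibitor present; the protocol text gives 20 µM as final concentration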
SKN-1 block – blocks SKN-1 activity in C. elegans | C. elegans VP596 Pgst-4::GFP/RFP ratio, acrylamide-induced, 24 h | 360,000 tested, 0.49% active | AID 624304 | inhibition, % at 21.8 µM;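 active means interference check ratio from 0.5 to 1.5 plus GFP to RFP signal ratio inhibition reaching or exceeding a fixed threshold, cut at about 30% in these data, passing the limit was not always enough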
RAM inhibit – inhibitors of the yeast RAM network; S. cerevisiae dse1pr::URA3 reporter, 5-FOA growth OD615, 2 d; analog-sensitive cbk1-as2 kinase mutant strain; inhibition, % at 50 µM; 190,000 tested, 1.8% active;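 active means inhibition above a set limit, 3 SD over mean compound inhibition, cut at about 8.4% in these data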;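 further: 0% = DMSO-only wells with no growth and 100% = 10 µM 1-NA-PP1 full growth; inhibition rescues growth on 5-FOA so higher OD means more RAM inhibition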
NR1D1 modulator – modulates human Rev-erb alpha binding to DNA; activity, % at 10 µM; Rev-erbα–FITC-DNA binding, fluorescence polarization, 90 min; AID 1259318; 370,000 tested, 0.79% active; P20393;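 active means activity above about 14%, limit read from the data; passing the limit was not always enough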;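 further: 0% = DMSO wells with 35 nM protein and 100% = DMSO wells with 750 nM protein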
Target sequence (P20393 whole entry, looked up): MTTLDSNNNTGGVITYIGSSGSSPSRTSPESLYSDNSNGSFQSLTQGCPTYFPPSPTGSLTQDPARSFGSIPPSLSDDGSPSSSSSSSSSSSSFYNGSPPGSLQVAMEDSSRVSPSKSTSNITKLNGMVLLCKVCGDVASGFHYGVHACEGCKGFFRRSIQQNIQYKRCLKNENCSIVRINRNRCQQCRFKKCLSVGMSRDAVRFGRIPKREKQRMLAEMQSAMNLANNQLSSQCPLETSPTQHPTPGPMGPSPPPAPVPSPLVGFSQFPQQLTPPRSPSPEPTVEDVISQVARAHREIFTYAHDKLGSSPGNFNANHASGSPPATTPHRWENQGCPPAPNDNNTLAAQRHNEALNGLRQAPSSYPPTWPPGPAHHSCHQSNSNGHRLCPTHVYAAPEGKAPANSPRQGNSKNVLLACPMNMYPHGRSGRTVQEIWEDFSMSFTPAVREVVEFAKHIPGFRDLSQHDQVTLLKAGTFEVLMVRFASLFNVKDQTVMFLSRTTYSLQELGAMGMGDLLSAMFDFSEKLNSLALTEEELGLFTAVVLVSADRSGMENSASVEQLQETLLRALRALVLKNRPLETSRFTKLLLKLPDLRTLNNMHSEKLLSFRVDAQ
EP2 modulator – modulates human prostaglandin E2 receptor EP2 signaling. P43116. EP2-expressing cells, cAMP HTRF FRET, PGE2 co-stimulation. induction, % at 25 µM. 260,000 tested, 0.83% active;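 active means compounds whose cAMP rise, as percent of the full-agonist control response, exceeds 60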;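 further: rat C6 glioma line stably carrying human EP2 under a CMV promoter; the protocol text gives 20 µM as final concentration; 100% = response of wells given 1 µM PGE2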
PG9 Ab binder – binds the HIV-1 gp120 antibody PG9; TR-FRET gp120-PG9 antibody binding; AID 624416; 360,000 tested, 0.43% active; inhibition, % at 6.7 µM; in the data active means inhibition above about 8.5%
NR1D1 mod conf – confirmation of modulators of human Rev-erb alpha DNA binding | activation, % at 25 µM | 3,000 tested, 61% active | Rev-erb alpha FITC-DNA binding, fluorescence polarization, 90 min | shares compounds with NR1D1 modulator;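 active means activation at or above a set limit, or at least 3 SD above the negative control mean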;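 further: 0% = 35 nM protein with DMSO and 100% = 750 nM protein high control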
RORg counter – RORgamma DNA-binding activity, dose-response counter-screen; shares compounds with NR1D1 modulator; purified RORgamma protein-FITC-DNA binding, fluorescence polarization; IC50, µM; 910 tested, 8% active; AID 1259320;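 active means Compounds whose fitted half-maximal concentration for disrupting protein-DNA binding is below 10 micromolar; the record names Rev-erb in its text, so the target is in doubt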
* hit, by the source's call; i = inactive; x = no result shown.

SMILES | EP2 antag | SKN-1 block | RAM inhibit | NR1D1 modulator | EP2 modulator | PG9 Ab binder | NR1D1 mod conf | others
CCOC(=O)c1c(NC(=O)CN(CC)CC)sc2c1CCC2 | 8 | 16 | 0 | 33* | 58 | -2 | 0
CCOC(=O)C1=C(O)/C(=C/c2ccc(OCC(=O)O)c(OC)c2)SC1=Nc1ccc(OCC)cc1 | 20 | 8 | 4 | -3 | 3 | -2 | x
N#CC(=Cc1ccncc1)c1ccccc1 | x | 23 | x | -1 | x | -1 | x
COc1cc(/C=C/c2nc3ccccc3c(=O)[nH]2)ccc1OC(F)F | x | -8 | x | -1 | x | 3 | x
Cc1cc(=O)oc2cc(OCC(=O)Nc3ccc(F)cc3F)ccc12 | x | 10 | x | 21* | x | 1 | -1
COC(=O)c1sc(NC(=S)NC(=O)c2cc(OC)c(OC)c(OC)c2)nc1C | x | 9 | x | 57* | x | -2 | 1
COc1cc(CNC2CCCC2)cc(Cl)c1OCc1ccccc1Cl | 8 | 17 | 0 | 3 | -30 | x | x
Cc1ccc2nc(-c3ccc(NC(=O)CN4CCN(c5ccccn5)CC4)cc3)sc2c1 | 9 | 15 | x | 21* | -31 | 0 | 13
O=c1[nH]cnc2c1sc1nc(C(F)F)cc(-c3ccccc3)c12 | x | 15 | x | 32* | x | 5 | 28*
COCCNC(=O)c1cn(C[C@H]2CCCN(C(=O)c3oc(C)nc3C)C2)nn1 | 12 | x | x | x | 16 | x | x
Cc1ccc(C2CC3CCC(C2)N3C(=O)c2cscn2)cc1 (stereo not drawn) | x | x | x | x | -23 | x | x
O=C1C(=O)N(CCCn2ccnc2)C(c2ccc([N+](=O)[O-])cc2)/C1=C(\O)c1ccc2c(c1)OCCO2 (stereo not drawn) | x | 13 | x | 0 | x | 0 | x
CCCCC(=O)N1CCN(c2nc3ccc(F)cc3s2)CC1 | x | -2 | x | 1 | x | 2 | x
COc1ccccc1C1C(C(C)=O)=C(O)C(=O)N1CC#N (stereo not drawn) | 8 | x | x | x | 12 | x | x
CN1C(=O)c2cc(NC(=O)Nc3ccccc3F)ccc2OC[C@H]2O[C@@H](CC(=O)NCc3ccc(-c4ccccc4)cc3)CC[C@@H]21 | x | x | x | 107* | x | x | 70* | RORg counter=>40
COc1ccc(C2NC(=O)NC(C)=C2C(=O)OC2CCCC(C)C2)cc1 (stereo not drawn) | x | 7 | x | 18* | x | 2 | 8
CCCCCCn1c(N2CCC(C(N)=O)CC2)nc2c1c(=O)[nH]c(=O)n2C | 11 | 20 | 2 | 4 | -6 | -2 | x
CCCCCCCCn1c2c(c(=N)c3ccccc31)CCC2 | 5 | -2 | 0 | 0 | -18 | 1 | x
Cn1c(SCC(=O)NCC2CCCO2)ncc(C(=O)Nc2ccc(Cl)cc2)c1=O (stereo not drawn) | x | 7 | x | 24* | x | -3 | 2
Cc1ccc(C(=O)O/N=C2\CCCc3ccccc32)cc1 | 12 | -26 | 3 | 9 | 12 | -2 | x
Cc1nn(-c2ccc(F)cc2)c2nc(N)c(C#N)c(-c3cccs3)c12 | 13 | -2 | 3 | 80* | 55 | 1 | 45*
Cc1ccc(Cl)cc1NC(=O)COc1ccc(S(=O)(=O)N2CCCC2)cc1 | 11 | x | x | x | 3 | x | x
COC(=O)c1cccc(C23CC4(C2)[C@H](CN(C)[C@@H]4c2ccccc2)C3c2ccccc2)c1 (stereo partly drawn) | 14 | 10 | x | 22* | 7 | 0 | 41*
CC(/C=C\c1ccccc1)=C/C(=O)O | 2 | -5 | x | -1 | -8 | 0 | x
CCc1ccc(OCC(=O)Nc2ccc3oc(-c4cccnc4)nc3c2)cc1 | 18 | x | x | x | -51 | x | x
Cc1cc2c(cc3c(=O)n(CC(=O)N4CCc5ccccc5C4)nc(C)n32)s1 | x | x | x | x | 7 | x | x
CC1CCCCC1NC(=O)CN1CCC(n2nnc3cc(C(F)(F)F)ccc32)CC1 (stereo not drawn) | 14 | x | x | x | -9 | x | x
N#Cc1c(Cl)cccc1N1CCSCC1 | x | 5 | x | -3 | x | -2 | x
CCc1nnc(NC(=O)CSc2nc3cc4c(cc3cc2CC)OCCO4)s1 | 34 | -1 | 4 | 90* | 47 | 2 | 36* | RORg counter=>40
